In PubChem BioAssay AID834 (PCMD, 2007) one finds inhibition data, which are given here for 95 compounds.

About 120 (0.14%) of roughly 85,000 compounds were called active.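 The calls were made as follows: active = inhibition above 20%; inactive = inhibition below 20%.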 The sample as a whole holds a higher share of actives than the screen did.

The inhibition is the relative decrease from the control value, in per cent.

A short description of this assay: clotrimazole potentiators killing Candida biofilms, primary screen, with clotrimazole, Alamar Blue (AID 834).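 Also: preformed 24 hr biofilms exposed to compound for 48 hr; 0% = biofilm without compound and 100% = blank killed by clotrimazole plus chlorhexidine.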 Conditions: C. albicans biofilm + clotrimazole, at 6 µM, active compounds read high.
As to `COc1ccc(S(=O)(=O)NCc2ccc(C(=O)N(C)Cc3ccco3)cc2)cc1`, the inhibition is 4.38% (inactive).

In the case of `CCOc1cccc(C(=O)Nc2nnc(-c3cccs3)s2)c1`, the inhibition is 5.64% (inactive).

With `CCn1c(CC(=O)Nc2ccc(C)cc2)nnc1SCC(=O)Nc1nc(C)cs1`, the inhibition was 5.16% (inactive).

Regarding `CC(C)OC(=O)c1c(NC(=O)c2ccco2)sc2c1CCCC2`, the inhibition was 4.89% (inactive).

In the case of `CC(C)Nc1ncnc2c1nnn2Cc1ccccc1`, the inhibition is -1.71% (inactive).

Take `CCc1ccc(C2C(C#N)=C(N)Oc3n[nH]c(CC(=O)OC)c32)cc1` (stereo not given): the inhibition is 8.34% (inactive).

`O=C(c1ccc(CN2CCOCC2)cc1)N1CCN(c2ccccc2F)CC1`: the inhibition is 3.38% (inactive).

Regarding `Cc1csc(OCC(=O)Nc2ccc(C)c(C)c2)n1`, the inhibition was 4.83% (inactive).

With `Cc1cccc(CCNS(=O)(=O)c2ccc(S(=O)(=O)NC3CCCC3)cc2)c1`, the inhibition was -0.29% (inactive).

For the compound `O=C(COC(=O)c1n[nH]c2ccccc12)NCc1ccccc1`, the inhibition is 1.24% (inactive).

Regarding `Cc1cc(C(=O)OC(C)C(=O)Nc2cccc(S(=O)(=O)N3CCOCC3)c2)c(C)o1` (stereo not given), the inhibition is 0.93% (inactive).

On to `Cc1ccc(/C=N/NC(=O)C2=NNC(c3ccccc3)(c3ccccc3)C2)c(O)c1`, for which the inhibition was 2.75% (inactive).

On to `COc1ccc(CCNS(=O)(=O)c2ccc(F)cc2)cc1OC`, for which the inhibition was 0.3% (inactive).

In the case of `CCN1C(=O)/C(=C2/Sc3ccc(OC)cc3N2C)SC1=Nc1ccc(C)cc1`, the inhibition is -3.03% (inactive).

With `CCOC(=O)c1ccc2c(c1)nc(SCC(=O)NC(C)C)n2CC`, the inhibition is -0.28% (inactive).

For the compound `CC(C)(C)c1ccc(OC2=CS(=O)(=O)c3ccccc32)cc1`, the inhibition was 1.17% (inactive).

As for `CCS(=O)(=O)NCCc1ccc(OC)c(OC)c1`, the inhibition was -1.71% (inactive).

With `CN(C)[C@@H]1C(=O)C(C(N)=O)=C(O)[C@@]2(O)C(=O)C3=C(O)c4c(O)ccc(Cl)c4[C@@H](O)[C@H]3C[C@@H]12`, the inhibition was 29.9% (active).

With `Cc1cccn2c(=O)c(/C=C(\C#N)S(=O)(=O)c3ccc(Cl)cc3)c(N3CCC(C(N)=O)CC3)nc12`, the inhibition was 45.2% (active).

For `c1ccc(-n2nc3ccccc3n2)cc1`, the inhibition was 9.8% (inactive).

For `COC(=O)c1ccccc1NC(=O)CN(Cc1ccc(Cl)cc1)S(C)(=O)=O`, the inhibition is 9.25% (inactive).

Take `N#CC1=C(SCc2ccc(C#N)cc2)N=C(N)C(c2nc(-c3ccccc3)cs2)C12CCCCC2` (stereo not given): the inhibition is -2.54% (inactive).

Consider `Cc1ccccc1-c1nnc(SCC(=O)NCc2ccc3c(c2)OCO3)n1C`, for which the inhibition is 4.85% (inactive).

As for `NC1=NC(=O)C2(COC(c3ccccc3Cl)OC2)S1` (stereo not given), the inhibition is 14.2% (inactive).

For the compound `CCSc1nc(-c2ccc(OC)cc2)cc(-c2ccc(OC)cc2)c1C#N`, the inhibition was 3.4% (inactive).

For `Cc1ccccc1CSCCNC(=O)c1ccc(Cl)c(S(=O)(=O)N2CCOCC2)c1`, the inhibition was 3.05% (inactive).

`COc1cc2c(cc1OC)C(C(C)C)=NC(C)(C)C2`: the inhibition was 4.82% (inactive).

Turning to `COc1ccc(Nc2cc(=O)oc3ccccc23)cc1`, the inhibition is 5.52% (inactive).

On to `CCc1cccc(C)c1N(C(=O)Cn1c(CO)nc2ccccc21)C(C)COC` (stereo not given), for which the inhibition is 2.34% (inactive).

`COC(=O)c1sccc1-n1cccc1C(=O)C(=O)N1CCCCC1`: the inhibition is 6.37% (inactive).

For `O=C(NCc1ccccc1)[C@@H]1CSC2c3ccccc3C(=O)N21` (stereo not given in full), the inhibition is -0.55% (inactive).

With `COC(=O)c1ccccc1Sc1c(/C=N/OCc2ccc(Cl)cc2)c(C(F)(F)F)nn1C`, the inhibition was -1.64% (inactive).

With `CC/C(O)=N\S(=O)(=O)c1ccc(N=NN(C)C)cc1`, the inhibition is 3.86% (inactive).

For `O=C(NC(C(=O)NCCN1CCOCC1)C12CC3CC(CC(C3)C1)C2)C1CCCCC1` (stereo not given), the inhibition was -1.05% (inactive).

With `CCCCCCNCCn1cnc2c(N)ncnc21`, the inhibition is 8.75% (inactive).

For `CCOC(=O)N1CCN(Cc2nc(N)nc(Nc3ccc(C)cc3)n2)CC1`, the inhibition is 4.91% (inactive).

Turning to `CCCCOc1ccc(N(CC(=O)NCC2CCCO2)C(=O)CCC(=O)Nc2cc(C)ccn2)cc1` (stereo not given), the inhibition is 5.21% (inactive).

Take `Cc1ccc(CN(N=Nc2nonc2N)c2nonc2N)c(C)c1`: the inhibition was 1.82% (inactive).

With `CC(C)(C)NC(=O)Cn1c(SCC(=O)Nc2nccs2)nc2ccccc21`, the inhibition is -3.28% (inactive).

With `O=C(NC1CCCCC1)C1CC(=O)N(CCc2ccccc2)C1` (stereo not given), the inhibition was 5.26% (inactive).

Regarding `COCCNC(=O)COc1ccccc1C`, the inhibition is 4.87% (inactive).

As to `COc1ccc(CCNc2ncnc3nc[nH]c23)cc1OC`, the inhibition is 22.7% (active).

For the compound `COc1ccccc1C(c1nnnn1C(C)(C)C)N1CCN(Cc2ccccc2)CC1` (stereo not given), the inhibition was -0.02% (inactive).

For `O=P(O)(CP(=O)(c1ccccc1)c1ccccc1)c1ccccc1O`, the inhibition was 7.77% (inactive).

Turning to `CCC(C)NC(=O)c1cc(Cl)ccc1OC` (stereo not given), the inhibition was 3.81% (inactive).

For `C=CCN(C(=O)Cn1ncc2c1-c1cc(C)ccc1OC2)c1ccccc1`, the inhibition is 3.48% (inactive).

On to `Cc1ccc(C(c2nnnn2CS(=O)(=O)c2ccc(C)cc2)N2CCC(C(N)=O)CC2)cc1` (stereo not given), for which the inhibition is -1.5% (inactive).

In the case of `CC(C)Oc1ccc(C(=O)NC(C)(C)CO)cc1`, the inhibition is 0.21% (inactive).

As to `CCCn1c(C)cc(C(=O)COC(=O)c2c(C)nn(-c3ccccc3)c2C)c1C`, the inhibition was -1.14% (inactive).

As to `CCS(=O)(=O)Nc1ccc(C2=NN(S(=O)(=O)c3ccc(F)cc3)C(c3ccco3)C2)cc1` (stereo not given), the inhibition is 2.91% (inactive).

On to `CCn1nnnc1SCC(=O)c1ccc(C)cc1C`, for which the inhibition is -2.31% (inactive).

Turning to `COc1ccc(Nc2ncc(C(=O)N3CCN(c4ccccc4OC)CC3)c3ccccc23)cc1`, the inhibition was 10.1% (inactive).

As to `C=CCOC(=O)C1=C(C)NC(SCC(=O)OCC)=C(C#N)C1c1ccc(C)cc1` (stereo not given), the inhibition was 3.88% (inactive).

With `CN(C)S(=O)(=O)c1ccc(N2CCCC2)c(C(=O)NCc2ccccc2)c1`, the inhibition was -0.61% (inactive).

In the case of `Cc1nnc(SCC(=O)Nc2ncc3c(n2)CC(C)(C)CC3=O)s1`, the inhibition is 3.95% (inactive).

`Brc1ccc(-c2nnc(-c3ccccc3)o2)o1`: the inhibition is 6.11% (inactive).

Consider `CCC(C)NC(=O)c1ccccc1NC(=O)c1ccccc1N(C)S(C)(=O)=O` (stereo not given), for which the inhibition is -0.05% (inactive).

Turning to `Cc1ccc(-n2c(CNc3ccc(F)cc3)nnc2SCC(=O)N2CCOCC2)cc1`, the inhibition was 3.95% (inactive).

With `C=C(Cl)COC(=O)C1C2C=CC(C2)C1C(=O)O` (stereo not given), the inhibition is 6.89% (inactive).

As to `Cc1ccc(CNC(=O)COc2ccc(S(=O)(=O)NC(C)C)cc2)cc1`, the inhibition is 4.65% (inactive).

As for `COc1ccc(CCN2C(=O)C3CC=C(C)CC3C2=O)cc1OC` (stereo not given), the inhibition is 1.85% (inactive).

Regarding `CCOC(=O)c1cnc(SCC(=O)Nc2ccccc2C(=O)OC)nc1N`, the inhibition is 4.94% (inactive).

On to `CCOC(=O)c1cnc(SCc2nc(N)nc(Nc3ccc(OC)cc3)n2)nc1N`, for which the inhibition was 1.79% (inactive).

`CCOC(=O)CSc1nc2ccc(C)cc2[nH]1`: the inhibition was 4.49% (inactive).

On to `CCn1c(=O)c(=O)n(CC)c2cc(S(=O)(=O)N3CCc4ccccc43)ccc21`, for which the inhibition is 1.66% (inactive).

Take `C=CCn1c(-c2ccc3[nH]c(C)c(C)c3c2)n[nH]c1=S`: the inhibition was 0.31% (inactive).

With `CCc1ccc(NC(=O)CN2C(=O)CSC2=O)cc1`, the inhibition is 5.49% (inactive).

Consider `CC1CCc2c(nc3ncnn3c2Nc2ccc(OC(F)(F)F)cc2)C1` (stereo not given), for which the inhibition was 2.5% (inactive).

Regarding `CCN(CC)C(=O)CN(c1cccc(OC)c1)S(=O)(=O)c1ccc(C)cc1`, the inhibition is 3.27% (inactive).

Take `CCCCNS(=O)(=O)c1ccc(S(=O)(=O)n2cnc3ccccc32)cc1`: the inhibition was 0.82% (inactive).

With `Cc1ccc(C(=O)N/N=C/c2sc(=O)n(Cc3cccc(C(=O)O)c3)c2Cl)cc1`, the inhibition was 8.24% (inactive).

In the case of `Cc1c(C=O)c2ccccn2c1C(=O)c1ccncc1`, the inhibition was -3.35% (inactive).

As to `CCn1nccc1C(=O)Nc1ccc(Cl)c(Cl)c1`, the inhibition was 6.51% (inactive).

In the case of `CCOc1cc(NC(=O)c2cnccn2)c(OCC)cc1NC(=O)c1ccc(C)cc1`, the inhibition was 10.1% (inactive).

In the case of `COc1cc(C)c(C(C)C)cc1S(=O)(=O)n1ccnc1`, the inhibition is 1.15% (inactive).

As for `CC(c1ccco1)N(C(=O)COc1ccccc1[N+](=O)[O-])c1ccccn1` (stereo not given), the inhibition was 7.57% (inactive).

With `O=C(CSc1nnc(-c2cccs2)n1Cc1ccccc1)N1CCc2ccccc2C1`, the inhibition is 6.37% (inactive).

For `CC1=NN(C(C)C)C(=O)C1`, the inhibition was 9.86% (inactive).

In the case of `CC(=O)C1=C(C)NC(C)=C(C(C)=O)C1c1cn(-c2ccccc2)nc1-c1cccs1`, the inhibition is 4.22% (inactive).

On to `CCC(=O)Nc1ccc(S(=O)(=O)NCC2CCCO2)cc1` (stereo not given), for which the inhibition is 5.21% (inactive).

Take `O=c1[nH][nH]c(C(F)(F)F)c1C=NCc1ccccc1Cl`: the inhibition is -3.59% (inactive).

For `COc1ccc(CN2CCCCC2C)cc1OC` (stereo not given), the inhibition was 0.38% (inactive).

As for `CCOc1ccccc1NC(=O)c1cccnc1`, the inhibition was 4.81% (inactive).

With `O=C1Nc2cc(Cl)c(Cl)cc2N(O)N1c1cc(Cl)cc(Cl)c1`, the inhibition was -1.77% (inactive).

Regarding `CC1=NN(/C(=N\c2nnc(C)s2)Nc2ccccc2)[C@H](c2ccc(C)cc2)S1`, the inhibition is 4.3% (inactive).

Turning to `COC(=O)c1cccc(-n2[nH]nnc2=S)c1`, the inhibition is -3.99% (inactive).

For the compound `CCOC(=O)C1CSC(CC(=O)Nc2ccc(OCC)cc2)C(=O)N1` (stereo not given), the inhibition was 3.56% (inactive).

With `CCN1CCN(C(=O)C2(NC(=O)Nc3cccc(F)c3)CCCCC2)CC1`, the inhibition is -2.53% (inactive).

In the case of `O=C(Cc1ccccc1)Nc1c(C(=O)N2CCCCCC2)cnn1-c1ccccc1`, the inhibition was -2.24% (inactive).

In the case of `OC(COc1ccc2c(c1)CCC2)CN1CCN(c2cccc(Cl)c2)CC1` (stereo not given), the inhibition is 3.52% (inactive).

Take `Cc1cccc(N2CCN(C(=O)c3cnn4c(C(F)F)cc(-c5ccccc5)nc34)CC2)c1C`: the inhibition is 7.54% (inactive).

For `CC1CCCN(C(C(=O)Nc2ccc(C(C)C)cc2)c2ccc3c(c2)OCO3)C1` (stereo not given), the inhibition is 6.31% (inactive).

As for `Cc1ccc(N(Cc2ccc(C(=O)Nc3ccccc3C(=O)NCc3ccco3)cc2)S(C)(=O)=O)cc1C`, the inhibition was 0.88% (inactive).

With `CCn1c2ccccc2c2cc(NC(=S)N3CCOCC3)ccc21`, the inhibition is 5.56% (inactive).

Consider `COC(=O)Nc1ncc(CN2CCCCC2)s1`, for which the inhibition is -1.41% (inactive).
